Jurkat NFkB inh – lowers PMA/ionomycin-induced NF-kB signal in Jurkat cells; PMA/ionomycin-induced NF-kB luciferase reporter, luminescence; inhibition, % at 4 µM; actives 0.53% (n = 330,000); AID 435003; in the data active = inhibition above about 50%
697 NFkB inh – lowers PMA/ionomycin-induced NF-kB signal in 697 B cells; AID 435022; inhibition, % at 4 µM; 697 B-cell NF-kB luciferase reporter, 16 h; actives 0.33% (n = 330,000); in the data active = inhibition above about 35%
HIF act – HIF pathway transcriptional activation; U2OS HRE-luciferase reporter, luminescence; normalized: DMSO 0%, desferrioxamine 100%; activation, % at 7.5 µM (by protocol); actives 0.32% (n = 300,000); AID 1910;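 active = mean activation of at least 10% of the iron chelator positive control signal, with at least half of replicates also reaching 10%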
CFTR F508del cor – CFTR F508del correction in bronchial cells; activity (quench increase), % at 7.58 µM; actives 0.36% (n = 350,000); CFBE cells, YFP halide quenching; stimulated with forskolin plus potentiator P3; % fluorescence drop versus neutral controls;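 active = mean added fluorescence quench of at least 8% versus neutral control, with both replicates also reaching 8%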;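 note: cells transiently co-express mutant CFTR-F508del with the halide-sensitive YFP; corrector assay measuring rescue of mutant channel to the surface after 24 h compound exposure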
* hit, by the source's call; / = not tested or not shown. Sampled rows, rich in hits. Any-hit rate of the full collection: about 0.93%.

SMILES	Jurkat NFkB inh	697 NFkB inh	HIF act	CFTR F508del cor
CN(C(=O)c1ccccc1C(=O)OCC(=O)Nc1ccc(OC(F)F)cc1)c1ccccc1	-8.3	4.0	/	-4.6
CCN(C(=O)CSc1nnc(C)n1-c1ccc(C)cc1)c1c(N)n(Cc2ccccc2)c(=O)[nH]c1=O	/	/	/	19.5*
COCC(=O)Nc1ccc2c(c1)OC[C@H](C)N(CCC(F)(F)F)C[C@H](C)[C@@H](OC)CN(C)C2=O	/	/	/	0.5
CC(C)NC(=O)Nc1ccc2c(c1)CC(=O)N([C@H](C)CO)C[C@H](C)[C@H](CN(C)S(=O)(=O)c1ccccc1)O2	/	/	/	0.7
CCOC(=O)CNC(=O)CSc1nnc(Cn2cnc3ccccc32)n1C	-7.7	-5.0	12.3*	/
COc1ccc2c(c1)c(CC(=O)OCC(=O)O)c(C)n2C(=O)c1ccc(Cl)cc1	11.2	12.1	0.2	8.5*
COc1ccc(-c2ccnc(-c3ccc(O)cc3)n2)cc1	38.9	-24.0	2.2	10.6*
CCOc1ccc(C(=O)N/N=C/c2cc([N+](=O)[O-])cs2)cc1	10.9	1.0	-0.1	-0.7
CN(Cc1cnc2nc(N)nc(N)c2n1)c1ccc(C(=O)NC(CCC(=O)O)C(=O)O)c2ccccc12 (stereo not drawn)	/	/	/	11.5*
Cn1c(NCc2ccccc2F)nc2cc(-c3ccsc3)sc2c1=O	/	/	/	8.1*
CCC1Oc2ccccc2N(CC(=O)Nc2ccccc2OC)C1=O (stereo not drawn)	-10.2	-7.3	224.9*	/
COc1ccccc1Cc1c(-c2ccc(Cl)cc2)nc2ccc(Br)cn12	/	/	/	10.3*
Cc1ccc(CSc2nnc(CCCCCNC(=O)OC(C)(C)C)o2)cc1	8.2	-10.7	14.5*	-13.0
COc1ccc2c3c([nH]c2c1)[C@H](CO)N(Cc1ccccc1)CC31CCN(CC2CC2)CC1	/	/	/	-4.7
CCCc1sc(N/N=C/c2ccccn2)nc1-c1ccc(F)cc1	-14.1	-22.2	19.8*	/
O=C(Nc1ccc(OC(F)F)c(Cl)c1)c1cccc(OC(F)F)c1	-41.3	-27.8	2.3	/
Cc1cc(NC(c2cccnc2)c2ccc3cccnc3c2O)no1 (stereo not drawn)	16.4	-10.2	22.0*	/
CCc1cnccc1CCC(=O)Nc1ccccc1C	-12.6	-10.4	429.9*	-1.3
COc1ccc(NC(=O)N(C)C[C@H]2Oc3c(NC(=O)Nc4ccc(C(F)(F)F)cc4)cccc3C(=O)N([C@@H](C)CO)C[C@H]2C)cc1	/	/	/	0.3
COc1cccc(N2CCN(C(=O)c3ccc(CS(=O)Cc4ccc(C)cc4)o3)CC2)c1 (stereo not drawn)	-5.2	-16.3	0.3	2.1
COc1ccccc1NS(=O)(=O)c1cc(C(=O)N2CCCC2)ccc1C	-4.0	11.1	/	1.5
COc1ccc(Nc2ncnc3sccc23)cc1OC	-28.9	-5.7	1.7	-1.9
CCNC(=O)C[C@@H]1C=C[C@@H](NC(=O)NC2CCCCC2)[C@H](CO)O1	/	/	/	8.8*
CN1CCN(c2ccc(NC(=O)c3ccc(Br)o3)cc2)CC1	-120.8	-30.9	2.3	0.9
COCCNc1nc(C)cc(-c2cc(C(=O)NCc3ccccc3)on2)n1	-5.8	13.3	0.2	0.3
SMILES	Jurkat NFkB inh	697 NFkB inh	HIF act	CFTR F508del cor
O=C(Nc1ccccc1F)N[C@@H]1CC[C@H](CCNC(=O)C2CCCC2)O[C@H]1CO	/	/	/	-0.6
CCOC(=O)Cc1nn(CC)c(=O)c2ccccc12	10.3	9.1	89.6*	-2.5
COc1cc(NC(=O)CSc2ccc(-c3ccccn3)nn2)cc(OC)c1	6.6	-8.3	9.0	1.4
Cc1ccccc1S(=O)(=O)NCC[C@H]1CC[C@@H](NC(=O)C2CC2)[C@H](CO)O1	/	/	/	-1.1
CC(Sc1nnc(COc2ccc([N+](=O)[O-])cc2)n1C)C(=O)O (stereo not drawn)	-9.8	19.9	93.2*	-2.6
COc1ccc(C2c3ccc4ccccc4c3Oc3ncn(CCCO)c(=N)c32)cc1OC (stereo not drawn)	36.5	-10.8	0.6	15.0*
CCc1ccc(NC(=S)NNC(=O)c2ccccc2OC(F)F)cc1	23.0	-15.3	2.0	/
COC(=O)Nc1ccc(=O)n(Cc2c(Cl)cccc2Cl)c1	3.5	12.9	174.9*	/
Cc1ccc(C(=O)C[n+]2ccc3ccccc3c2)cc1	0.3	-5.5	0.7	-2.6
COc1ccc(C(=O)NNC(=S)NC(=O)c2ccc(OC)cc2)cc1	-2.4	1.3	-3.7	-0.6
Cc1cc(-c2nnnn2-c2cc(Cl)cc(Cl)c2)no1	9.3	-2.3	12.5*	3.0
CCC/C(O)=C1\C(=O)CC(c2ccccc2)CC1=NCCc1c(C)[nH]c2ccccc12 (stereo not drawn)	1.4	14.5	-1.2	0.0
COCOc1cccc(CN2CCC2(C)C(=O)Nc2ccc(C)cc2)c1 (stereo not drawn)	/	/	/	-0.4
O=C(C[C@@H]1CC[C@H]2[C@@H](COC[C@H](O)CN2C(=O)Nc2ccc(C(F)(F)F)cc2)O1)NCCc1ccncc1	/	/	/	4.5
CCOC1=C/C(=C/c2c(N)n3nc(CC(=O)N4CCCCC4)sc3nc2=O)C=CC1=O	2.0	-13.2	-0.1	0.1
O=C(NCc1cccnc1)c1ccc(COc2ccc3c(c2)CCC3)o1	38.9	-110.4	-0.3	-0.1
COC(=O)c1ccc(NC(=O)C2CC3CCC2C3)cc1 (stereo not drawn)	-67.4	-38.6	1.9	-1.1
CCc1ccc(NC(=O)CSc2ccc(-c3ccccn3)nn2)cc1	-2.2	-26.4	12.6*	4.4
COCCOC(=O)c1[nH]c2c(c1C)C(=O)CC(c1cccs1)C2 (stereo not drawn)	/	/	0.3	13.1*
Oc1c(C(c2cccs2)N2CCN(c3ccccc3)CC2)ccc2cccnc12 (stereo not drawn)	-10.0	-38.2	/	/
NS(=O)(=O)c1ccc(NC(=O)c2cccc3cc4ccccc4nc23)cc1	/	/	/	18.5*
CCCC(=O)Nc1ccc2c(c1)OC[C@@H](C)N(CC1CCCC1)C[C@@H](C)[C@@H](OC)CN(C)C2=O	/	/	/	1.9
O=C(C[C@H]1CC[C@@H](NC(=O)C2CC2)[C@@H](CO)O1)NCC1CC1	/	/	/	0.1
CCS(=O)(=O)c1ccc(OC)c(N=Nc2ccc(O)c3ncccc23)c1	5.5	-20.4	0.0	2.2
COc1ccc2c3c([nH]c2c1)[C@@H](CO)N(CC1CC1)CC31CN(C(=O)Nc2cccc(F)c2)C1	/	/	/	4.1
COc1ccc(OC)c(C2CC(c3ccccc3)=NN2C(=S)Nc2ccccc2)c1 (stereo not drawn)	48.7	-34.1	0.7	11.5*
COc1ccc(C2CN=NC23CCc2ccccc2C3=O)cc1 (stereo not drawn)	33.3	-40.4	0.3	15.9*
COC(CNC(=O)CSCc1nc(-c2ccc(SC)cc2)oc1C)OC	13.1	10.7	-0.1	-0.6
O=C(Nc1ccc(F)cc1)C1CCN(C(=O)c2ccc(F)cc2)CC1	3.1	6.8	/	13.7*

Source: PubChem
